This is part of a sample that, as a whole, favours compounds with a hit. Of some 83,000 tested, about 20% had one in any assay.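 The endpoint reported here, percent growth, reads 100 for growth as untreated, 0 for no net growth and -100 for all cells dead.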 Unmarked numbers belong to inactive results. Calls of active or inactive are those of the source. How the source made its calls: active means growth percent below 10; inactive means the rest.

Common to all, as to assay: NCI-60 one-dose screen, 48 h (100 = growth as untreated, 0 = no growth, -100 = all killed)
In one assay the test system is HCT-15 colon. As to conditions: 10 µM.
A further assay has as its system HT29 colon. As to conditions: 10 µM.
A further assay concerns SNB-75 CNS. Particulars: 10 µM.
The next assay has as its system U251 CNS. Particulars: 10 µM.
The next assay concerns PC-3 prostate. As to conditions: 10 µM.
A further assay relates to SK-MEL-5 melanoma. As to conditions: 10 µM.
The test system of the next assay is UACC-62 melanoma. Particulars: 10 µM unless noted.
Another assay relates to LOX IMVI melanoma. Particulars: 10 µM.
The next assay concerns SK-MEL-28 melanoma. As to conditions: 10 µM.

For the compound `COC(=O)c1[nH]c(=O)c(C#N)c(C(=O)OC)c1C(=O)c1ccccc1`, the growth with HCT-15 colon was 98.1%; in the assay on HT29 colon, 113%; with SNB-75 CNS, 85.6%; with U251 CNS, 96.8%; in the assay on PC-3 prostate it was 103%; with SK-MEL-5 melanoma, 100%. For the same compound, the growth with UACC-62 melanoma was 88.6%; in the assay with LOX IMVI melanoma, 89.9%; with SK-MEL-28 melanoma, 101%.
As for `CC(C)=C(NC(=O)c1ccccc1)C(=O)O`, the growth is 104% in the assay on HCT-15 colon; 99.6% in the assay with HT29 colon; 108% in the assay with SNB-75 CNS; 114% in the assay on U251 CNS; 87.8% in the assay with PC-3 prostate; 99% with SK-MEL-5 melanoma.
For the compound `CCS(=O)(=O)CCCl`, the growth is 91.8% in the assay on HCT-15 colon; 110% in the assay with HT29 colon; 123% in the assay on SNB-75 CNS; 102% with U251 CNS; 99.5% in the assay with PC-3 prostate; 94.3% in the assay on SK-MEL-5 melanoma. The growth with UACC-62 melanoma is 85.1%; in the assay with LOX IMVI melanoma it was 81.7%; with SK-MEL-28 melanoma it was 106%.
With `O=C(Cc1nc2ccc([N+](=O)[O-])cc2nc1CC(=O)c1ccccc1)c1ccccc1`, the growth in the assay on HCT-15 colon was 35.2%; with HT29 colon it was 75.3%; in the assay with SNB-75 CNS it was 65.2%; in the assay with U251 CNS, 49.2%; with PC-3 prostate it was 59.4%; in the assay with SK-MEL-5 melanoma it was 55%. The growth in the assay with UACC-62 melanoma was 53.2%; in the assay with LOX IMVI melanoma it was 3.86% (active); with SK-MEL-28 melanoma, 64.7%.
In the case of `CC1(O)OC(COc2ccc(Cl)cc2)COC1O` (stereo not given), the growth with HCT-15 colon was 103%; with HT29 colon, 116%; in the assay with SNB-75 CNS, 112%; in the assay on U251 CNS it was 100%; with PC-3 prostate, 107%; in the assay on SK-MEL-5 melanoma it was 101%. Also, the growth in the assay with UACC-62 melanoma is 89.8%; with LOX IMVI melanoma it was 98.9%; with SK-MEL-28 melanoma, 107%.
For `CC(=O)Cc1cc(-c2cc(CC(C)=O)[nH]n2)n[nH]1`, the growth is 99.4% in the assay with HCT-15 colon; 102% in the assay with HT29 colon; 87.1% with SNB-75 CNS; 97.7% in the assay on U251 CNS; 96.7% in the assay on PC-3 prostate; 99.6% in the assay on SK-MEL-5 melanoma. Moreover, the values for the growth in the assay on UACC-62 melanoma, in the assay on LOX IMVI melanoma and with SK-MEL-28 melanoma were 90.3%, 96.3% and 107%, respectively.
`O=[N+]([O-])c1ccc(-c2noc(-c3cccs3)n2)cc1`: the growth with HCT-15 colon is 84%; with HT29 colon it was 92.5%; with SNB-75 CNS, 83.2%; with U251 CNS it was 86.5%; with PC-3 prostate it was 90.3%; in the assay on SK-MEL-5 melanoma, 83.5%. The growth in the assay with UACC-62 melanoma is 76.6%; with LOX IMVI melanoma, 86%; in the assay with SK-MEL-28 melanoma, 99.5%.
As to `Cc1ccc(C)n1-c1ccsc1C(=O)NNC(=O)CCl`, the growth is 88.8% in the assay on HCT-15 colon; 106% with HT29 colon; 112% with SNB-75 CNS; 95.6% in the assay on U251 CNS; 93.4% in the assay with PC-3 prostate; 85.8% with SK-MEL-5 melanoma. In addition, the growth with UACC-62 melanoma was 82.7%; in the assay on LOX IMVI melanoma, 16.4%; with SK-MEL-28 melanoma, 111%.
Regarding `CN(C)CCN(C)CC(C)(C)C(=O)/C=C/c1ccc(Cl)cc1`, the growth in the assay on HCT-15 colon is -66.4% (active); in the assay on HT29 colon, -16.7% (active); with SNB-75 CNS it was 12.2%; in the assay on U251 CNS, -1.73% (active); with PC-3 prostate it was -4.75% (active); in the assay on SK-MEL-5 melanoma it was -24.9% (active). The results for the growth in the assay with UACC-62 melanoma, with LOX IMVI melanoma and in the assay with SK-MEL-28 melanoma were -46.4% (active), -96.4% (active) and -11.2% (active), respectively.
Turning to `CCCCCCCCCCCCCC(=O)Oc1ccc[nH]c1=O`, the growth is 85.8% with HCT-15 colon; 91.9% with HT29 colon; 110% in the assay on SNB-75 CNS; 96.3% with U251 CNS; 86.9% in the assay with PC-3 prostate; 97.1% with SK-MEL-5 melanoma. Moreover, the growth was 88.7% in the assay on UACC-62 melanoma, 44.1% in the assay on LOX IMVI melanoma and 109% in the assay with SK-MEL-28 melanoma.
Regarding `CS(=O)CC1=NC(=N)N=C1CS(C)=O` (stereo not given), the growth was 102% in the assay with HCT-15 colon; 109% with HT29 colon; 97.7% with SNB-75 CNS; 98.1% in the assay on U251 CNS; 98.7% in the assay with PC-3 prostate; 99.3% in the assay with SK-MEL-5 melanoma. In addition, the growth in the assay with UACC-62 melanoma was 98.4%; in the assay on SK-MEL-28 melanoma it was 108%.
As for `COc1ccc(-c2cc(-c3cc(-c4ccc(OC)cc4)nc(N)n3)nc(N)n2)cc1`, the growth in the assay with HCT-15 colon is 103%; in the assay with HT29 colon, 105%; with SNB-75 CNS, 91.4%; in the assay on U251 CNS it was 101%; in the assay on PC-3 prostate it was 96.5%; in the assay with SK-MEL-5 melanoma, 97.1%. The values for the growth in the assay on UACC-62 melanoma, in the assay on LOX IMVI melanoma and in the assay with SK-MEL-28 melanoma were 91.4%, 95% and 103%, respectively.
On to `CN(C)Cc1cc(C(C)(C)CC(C)(C)C)ccc1O`, for which the growth in the assay on HCT-15 colon is 79.4%; in the assay on HT29 colon, 99.9%; in the assay on SNB-75 CNS, 79.9%; in the assay with U251 CNS it was 90.8%; with PC-3 prostate, 84.1%; in the assay with SK-MEL-5 melanoma, 100%. The growth with UACC-62 melanoma was 99.5%; in the assay with LOX IMVI melanoma, 94.9%; in the assay with SK-MEL-28 melanoma, 109%.
`Nc1nc2c(c(-c3nc(N)nc4c3CCc3ccccc3-4)n1)CCc1ccccc1-2`: the growth is 104% with HCT-15 colon; 112% in the assay with HT29 colon; 98.8% in the assay on SNB-75 CNS; 114% with U251 CNS; 86.9% in the assay on PC-3 prostate; 99.3% in the assay with SK-MEL-5 melanoma. The growth in the assay with UACC-62 melanoma was 94.6%; in the assay with LOX IMVI melanoma it was 98.3%; in the assay with SK-MEL-28 melanoma, 115%.
For `CC(=O)CC(=O)N(C)C`, the growth in the assay with HCT-15 colon is 95.1%; in the assay on HT29 colon it was 97.8%; in the assay on SNB-75 CNS, 80.1%; with U251 CNS, 100%; in the assay with PC-3 prostate, 92.8%; with SK-MEL-5 melanoma, 93.7%. For the same compound, the growth is 88.8% with UACC-62 melanoma, 94.1% with LOX IMVI melanoma and 105% in the assay with SK-MEL-28 melanoma.
For the compound `Cc1cc(NC(=O)CSCC(=O)O)no1`, the growth in the assay on HCT-15 colon is 96.7%; with HT29 colon it was 98.5%; with SNB-75 CNS, 102%; in the assay with U251 CNS, 101%; with PC-3 prostate, 98.6%; in the assay with SK-MEL-5 melanoma, 101%. Also, the growth in the assay on UACC-62 melanoma is 94.7%; in the assay with LOX IMVI melanoma, 103%; in the assay on SK-MEL-28 melanoma, 108%.

These data come from PubChem BioAssay (NCI).
